The source made the active and inactive calls. The calls were made as follows: active = hit-call score of the fitted dose curve at least 0.9, where 1 is the maximum; inactive = score below 0.9.
Legend:
[1] = ATG_ISRE_CIS: Attagene CIS-FACTORIAL HepG2 Assay for human Interferon Regulatory Factor 1 (IRF1) binding to an Interferon-Stimulated Response Element (ISRE) (AID 2282948); conditions: HepG2 ISRE cis-reporter (Attagene), mRNA transcription readout; actives raise or lower the signal
How it was run: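 Endogenous transcription factor activity read as reporter transcript abundance via RT-PCR and capillary electrophoresis. HepG2 cells transiently transfected, 24 h chemical exposure. Gain or loss fitted against DMSO baseline.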

[2] = ATG_M_32_CIS: Attagene CIS-FACTORIAL HepG2 Assay for M32 Transcription Factor (Internal Marker) (AID 2282949); conditions: HepG2 Attagene cis-factorial M32 reporter, mRNA; actives raise or lower the signal;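 also: background control marker of the multiplexed CIS panel rather than a real target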
How it was run: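 HepG2 human liver cells transiently transfected with cis-promoter-driven multiple reporter transcription units, dosed 24 h. Reporter mRNA quantified by RT-PCR, FAM-labelled primer extension, HpaI digest and capillary electrophoresis; bidirectional fit versus DMSO baseline.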

[3] = ATG_M_06_CIS: Attagene CIS-FACTORIAL HepG2 Assay for M06 Transcription Factor (Internal Marker) (AID 2282950); conditions: HepG2 Attagene CIS-FACTORIAL M06 internal marker reporter; actives raise or lower the signal
How it was run: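 Cells (HepG2, transiently carrying cis-driven reporter units) receive chemical for 24 h before RNA isolation. Reporter cDNA is PCR-amplified, FAM-labelled by primer extension, HpaI-digested and sized on a capillary analyser.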

[4] = target: Hepatocyte nuclear factor 6 (Homo sapiens) (UniProt Q9UBC0); experiment: ATG_HNF6_CIS: Attagene CIS-FACTORIAL HepG2 Assay for human Hepatocyte Nuclear Factor 6 (HNF6) (AID 2282952); conditions: HepG2 Attagene cis-factorial HNF6 reporter transcription; actives raise or lower the signal
Sequence of Hepatocyte nuclear factor 6 (Homo sapiens) (Q9UBC0 whole entry, looked up): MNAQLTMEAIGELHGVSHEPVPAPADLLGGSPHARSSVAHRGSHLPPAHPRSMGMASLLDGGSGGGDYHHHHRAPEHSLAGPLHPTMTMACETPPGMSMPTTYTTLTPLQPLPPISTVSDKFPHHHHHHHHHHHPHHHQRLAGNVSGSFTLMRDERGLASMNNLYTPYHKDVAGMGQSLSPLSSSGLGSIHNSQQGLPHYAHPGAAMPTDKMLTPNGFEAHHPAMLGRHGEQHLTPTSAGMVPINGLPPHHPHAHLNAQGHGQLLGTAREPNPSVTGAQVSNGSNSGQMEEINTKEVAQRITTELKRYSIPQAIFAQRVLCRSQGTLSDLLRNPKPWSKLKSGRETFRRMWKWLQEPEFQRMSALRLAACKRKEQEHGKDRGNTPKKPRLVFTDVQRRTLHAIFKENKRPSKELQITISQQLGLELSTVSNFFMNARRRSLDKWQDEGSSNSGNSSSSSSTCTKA
How it was run: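 Endogenous transcription factor activity in human HepG2 liver cells was captured through cis-regulated reporter constructs. After 24 h treatment, reporter mRNA was measured by RT-PCR with capillary electrophoresis, and activity was fitted in both directions relative to DMSO.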

[5] = target: Heat shock factor protein 1 (Homo sapiens) (UniProt Q00613); experiment: ATG_HSE_CIS: Attagene CIS-FACTORIAL HepG2 Assay for human Heat Shock Transcription Factor 1 (HSE) (AID 2282953); conditions: HepG2 HSE cis-reporter, Attagene RNA transcription; actives raise or lower the signal
Sequence of Heat shock factor protein 1 (Homo sapiens) (Q00613 whole entry, looked up): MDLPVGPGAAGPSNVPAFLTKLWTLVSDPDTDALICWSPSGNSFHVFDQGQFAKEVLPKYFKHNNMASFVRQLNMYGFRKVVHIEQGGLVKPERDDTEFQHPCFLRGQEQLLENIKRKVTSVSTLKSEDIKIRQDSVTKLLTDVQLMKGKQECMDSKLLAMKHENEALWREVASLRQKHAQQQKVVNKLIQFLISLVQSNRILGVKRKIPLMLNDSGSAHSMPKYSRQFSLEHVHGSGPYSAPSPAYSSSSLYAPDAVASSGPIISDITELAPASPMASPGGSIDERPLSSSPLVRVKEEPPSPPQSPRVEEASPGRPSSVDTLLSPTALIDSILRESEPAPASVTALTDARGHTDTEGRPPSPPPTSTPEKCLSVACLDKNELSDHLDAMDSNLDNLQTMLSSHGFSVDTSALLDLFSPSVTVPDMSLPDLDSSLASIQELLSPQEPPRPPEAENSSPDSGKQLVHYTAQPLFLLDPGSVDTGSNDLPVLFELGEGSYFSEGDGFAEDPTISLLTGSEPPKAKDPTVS
How it was run: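 Liver-derived HepG2 cells carry transiently introduced multiple reporter units governed by cis promoters. Reporter RNA measured 24 h post-dose through reverse transcription, PCR amplification, fluorescent labelling and capillary electrophoresis, normalised to DMSO.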

[6] = ATG_MRE_CIS: Attagene CIS-FACTORIAL HepG2 Assay for human Metal Responsive Element (MRE) (AID 2282954); conditions: HepG2 MRE cis-reporter transcription, Attagene multiplex; actives raise or lower the signal
How it was run: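 Measured here is mRNA induction from an MRE cis-element reporter in HepG2 after 24 h, quantified by fluorescence of labelled RT-PCR products on capillary electrophoresis; gain- and loss-of-signal fits use DMSO as baseline.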

[7] = ATG_PBREM_CIS: Attagene CIS-FACTORIAL HepG2 Assay for human Phenobarbital-responsive Enhancer Module (PBREM) (AID 2282955); conditions: HepG2 PBREM cis-reporter, Attagene multiplexed transcription; actives raise or lower the signal
How it was run: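 Endogenous transcription factors in human liver HepG2 cells drive a PBREM cis-element reporter, whose transcript level after 24 h treatment is quantified by RT-PCR with capillary electrophoresis; activity fitted in both directions against DMSO.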

[8] = target: Hypoxia-inducible factor 1-alpha (Homo sapiens) (UniProt Q16665); experiment: ATG_HIF1a_CIS: Attagene CIS-FACTORIAL HepG2 Assay for human Hypoxia Inducible Factor 1 (HIF1A) (AID 2282951); conditions: HepG2 Attagene cis-factorial HIF1a reporter transcription; actives raise or lower the signal
Sequence of Hypoxia-inducible factor 1-alpha (Homo sapiens) (Q16665 whole entry, looked up, the tested form may be a part): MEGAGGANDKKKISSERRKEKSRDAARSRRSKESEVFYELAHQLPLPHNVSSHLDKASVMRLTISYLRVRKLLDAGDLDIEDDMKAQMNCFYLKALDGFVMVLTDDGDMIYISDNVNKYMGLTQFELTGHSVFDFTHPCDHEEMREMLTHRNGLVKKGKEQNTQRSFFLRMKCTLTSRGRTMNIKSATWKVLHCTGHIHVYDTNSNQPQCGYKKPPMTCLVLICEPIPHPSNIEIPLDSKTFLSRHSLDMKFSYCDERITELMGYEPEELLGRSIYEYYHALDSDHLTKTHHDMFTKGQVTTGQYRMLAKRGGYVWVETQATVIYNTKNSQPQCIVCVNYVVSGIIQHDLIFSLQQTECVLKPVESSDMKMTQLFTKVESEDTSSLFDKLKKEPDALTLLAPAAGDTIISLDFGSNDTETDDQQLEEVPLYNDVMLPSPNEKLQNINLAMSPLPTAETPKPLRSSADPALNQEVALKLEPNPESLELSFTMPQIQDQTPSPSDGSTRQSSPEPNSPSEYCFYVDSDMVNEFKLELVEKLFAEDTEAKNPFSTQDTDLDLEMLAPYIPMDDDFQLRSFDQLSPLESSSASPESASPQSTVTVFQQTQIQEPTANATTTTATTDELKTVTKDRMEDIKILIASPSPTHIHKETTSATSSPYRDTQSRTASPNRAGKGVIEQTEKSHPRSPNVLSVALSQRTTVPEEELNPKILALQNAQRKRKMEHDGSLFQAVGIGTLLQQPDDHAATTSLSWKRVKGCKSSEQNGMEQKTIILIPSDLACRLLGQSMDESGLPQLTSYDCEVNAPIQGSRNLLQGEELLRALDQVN
How it was run: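 Transient MRTU transfection of human HepG2 liver cells, 24 h compound treatment, then total RNA isolation, oligo(dT) reverse transcription, PCR amplification, fluorescent labelling and capillary electrophoresis of reporter fragments. Gain or loss relative to DMSO.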

[9] = ATG_GRE_CIS: Attagene CIS-FACTORIAL HepG2 Assay for human Glucocorticoid Response Elements (GRE) (AID 2282947); conditions: HepG2 GRE cis-reporter, Attagene multiplex mRNA; actives raise or lower the signal
How it was run: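 Fluorescence intensity of reporter-specific cDNA fragments, separated by capillary electrophoresis, provides the signal. Constructs carry cis-regulating promoters in transiently transfected HepG2 liver cells; 24 h incubation; fitting is bidirectional against DMSO.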

Row | SMILES | outcome [1] | outcome [2] | outcome [3] | outcome [4] | outcome [5] | outcome [6] | outcome [7] | outcome [8] | outcome [9] | AC50 [5] | AC50 [6] | AC50 [7] | AC50 [1]
1 | O=C1CCCC(=O)O1 | inactive | inactive | inactive | inactive | inactive | inactive | inactive | – | – | – | – | – | –
2 | CC(C)=CCC[C@H](C)CCO | – | inactive | inactive | inactive | inactive | inactive | – | inactive | – | – | – | – | –
3 | C1=Cc2ccccc2C1 | inactive | inactive | inactive | inactive | inactive | inactive | inactive | inactive | – | – | – | – | –
4 | O=S1(=O)OC(c2ccc(O)cc2)(c2ccc(O)cc2)c2ccccc21 | inactive | inactive | inactive | inactive | inactive | inactive | inactive | inactive | – | – | – | – | –
5 | COC=O | inactive | inactive | inactive | inactive | inactive | inactive | inactive | inactive | – | – | – | – | –
6 | CCN(CC#N)c1cccc(C)c1 | – | inactive | inactive | inactive | inactive | inactive | inactive | inactive | – | – | – | – | –
7 | CC(=O)OCc1ccco1 | inactive | inactive | inactive | inactive | inactive | inactive | inactive | inactive | – | – | – | – | –
8 | CCCCC(CC)COC(=O)c1ccccc1O (configuration not stated) | – | inactive | inactive | inactive | inactive | inactive | inactive | inactive | inactive | – | – | – | –
9 | CCO[Si](CCCN=C=O)(OCC)OCC | inactive | inactive | inactive | inactive | inactive | inactive | inactive | inactive | – | – | – | – | –
10 | CC/C=C\CCOC(=O)CCCCC | inactive | inactive | inactive | inactive | – | – | inactive | inactive | – | – | – | – | –
11 | Cc1ccc(C(C)(C)C)cc1 | inactive | inactive | inactive | inactive | inactive | – | inactive | inactive | – | – | – | – | –
12 | O=C(Nc1ccccc1SSc1ccccc1NC(=O)c1ccccc1)c1ccccc1 | – | inactive | inactive | inactive | – | inactive | inactive | inactive | inactive | 47.1 µM (active) | – | – | –
13 | Cc1cccc(C(=O)O)c1 | inactive | inactive | inactive | inactive | inactive | inactive | inactive | inactive | – | – | – | – | –
14 | CCCCCCOc1cc(C)c(O)c(C)c1C | – | inactive | inactive | inactive | inactive | – | – | inactive | inactive | – | 18.2 µM (active) | 11.1 µM (active) | –
15 | C=CC(=O)NC(C)(C)CS(=O)(=O)O | inactive | inactive | inactive | inactive | inactive | inactive | inactive | inactive | – | – | – | – | –
16 | [Cl][In]([Cl])[Cl] | – | inactive | inactive | inactive | – | inactive | inactive | inactive | inactive | – | – | – | –
17 | CC(CC=O)c1ccccc1 (configuration not stated) | – | inactive | inactive | inactive | inactive | – | inactive | inactive | – | – | 104 µM (active) | – | 56.1 µM (active)
18 | O=S(=O)(Oc1ccc(Cl)cc1Cl)c1ccccc1 | inactive | inactive | inactive | inactive | – | – | – | – | – | – | 32.8 µM (active) | 7.97 µM (active) | –
19 | O=C1C(N(CO)C(=O)NCO)N(CO)C(=O)N1CO (configuration not stated) | inactive | inactive | inactive | inactive | inactive | inactive | inactive | inactive | – | – | – | – | –
20 | Cc1cc(C)c(C)c(O)c1 | – | inactive | inactive | inactive | inactive | inactive | inactive | inactive | – | – | – | – | –
21 | N#[N+]c1ccc2c(S(=O)(=O)[O-])cccc2c1O | inactive | inactive | inactive | inactive | inactive | inactive | inactive | inactive | – | – | – | – | –
22 | CCN(Cc1cccc(S(=O)(=O)O)c1)c1ccc(C(=C2C=CC(=[N+](CC)Cc3cccc(S(=O)(=O)[O-])c3)C=C2)c2ccccc2)cc1 | inactive | inactive | inactive | inactive | – | inactive | inactive | inactive | – | 83 µM (active) | – | – | –
23 | Cc1c(C)c([N+](=O)[O-])c(C(C)(C)C)c([N+](=O)[O-])c1C | inactive | inactive | inactive | inactive | inactive | inactive | inactive | – | – | – | – | – | –
24 | SCCc1cnccn1 | – | inactive | inactive | inactive | inactive | inactive | inactive | – | inactive | – | – | – | –
25 | CC1=CC[C@H](C(C)C)C=C1 | inactive | inactive | inactive | inactive | inactive | – | inactive | inactive | – | – | 66.3 µM (active) | – | –
